Results filed as inconclusive are left out. A call without a number means that no potency is given here. The source made the active and inactive calls. Calls come from the whole dose curve; as a rule, active = well fitted inhibition curve with a large enough effect; inconclusive = small, poorly fitted or top-dose-only effect; inactive = flat fitted curve, though single readings scatter.
Potency is the fitted concentration of half-maximal effect.

The subject of this experiment is NIH3T3. Briefly: qHTS assay to identify novel small-molecules to repurpose for Merkel cell carcinoma treatment (AID 1296009). Note: nearly all actives have a fitted effect of over 60% in size. The conditions noted are these: MCC and control cell lines, CellTiter-Glo viability, 72 h; series mostly up to 44.8 µM. The source says: MCC is a rare and aggressive neuroendocrine skin cancer with limited treatment options. Approximately 80% of MCCs have the Merkel cell polyomavirus (MCPyV) DNA integrated into the host genome (virus-positive: VP-MCC) and viral oncogenes drive oncogenesis. The remaining MCCs are virus-negative (VN-MCC) and are caused by UV mutagenesis. To identify novel treatments for VP-MCC and/or VN-MCC we screened three VP-MCC cell lines (WAGA, MKL-1, MKL-2), three VN-MCC cell lines (MCC-13, MCC-26, UISO), and four immortalized, non-transformed control cell lines (HaCaT, HEK293T, CRL7250, NIH-3T3) against ~2,400 compounds in the NCGC Pharmaceutical Collection (NPC) and ~1,900 compounds in the Mechanism Interrogation PlatE (MiPE). Using cell viability as a readout (CellTiter-Glo assay) we found both overlapping and distinct drugs that can be repurposed for the treatment of VP-MCC and VN-MCC.
A high-throughput screen was conducted in 1536-well white flat bottom plates (Corning) on a Kalypsys robotic system. Cell lines WAGA, MKL-1, MKL-2, MCC-13, MCC-26, UISO, HaCaT, HEK293T, CRL7250, and NIH-3T3 were screened against 2 small molecule annotated drug libraries NPC and MIPE in dose response (8 and 11 pt. respectively) measuring cell viability after 72 hours of incubation. […] A 1,536 pintool (Kalypsys) was used to transfer 23 nL of compound in DMSO to the 1,536-well assay plates. After 72 hr incubation at 37 degree celsius, 2.5 uL of CellTiter-Glo (Promega) was dispensed into each well using a BiorapTR. Plates were incubated at room temperature for 10 min, transferred to a ViewLux (PerkinElmer) and the luminescence was recorded using an exposure time of 2 seconds. Relative luminescence units (RLUs) were normalized to in-plate controls (no cells as a positive (cytotoxicity) control, DMSO as negative control) and the normalized data was processed using NCATS in-house software.
For orientation: qHTS replaces the single test concentration by a dilution series.
For `CCC(C)/C=C(C)/C=C/C1=CC2=C(Cl)C(=O)C(C)(OC(C)=O)C(=O)C2(O)C(OC)O1` (stereo not given), the Potency result was “inactive”.

Consider `COc1cc(O)cc(OC2OC(CO)C(O)C(O)C2O)c1` (stereo not given), for which the Potency result is “inactive”.

`COc1cc2ncc(-c3ccccc3)nc2cc1OC`: the Potency entry was “inactive”.

With `CCN1CCC[C@@H]1CNC(=O)c1ccc2c(c1)NC(=O)c1cccc(C)c1S2`, the Potency result is “inactive”.

Regarding `CC1=CC2/C=C(\C)CCC(O)C/C=C/C(=O)OC23C(=O)NC(CC(C)C)C3C1C` (stereo not given), the Potency result is “inactive”.

Turning to `C1=Cc2ccccc2C(=C2CCN(CCCCc3nn[nH]n3)CC2)c2ccccc21`, the Potency result was “inactive”.

Regarding `C=C[C@H](/C=C\c1ccc(O)cc1)c1ccc(O)cc1`, the Potency result is “inactive”.

For the compound `COC1CC(O[C@H]2CC[C@]3(C)C4CC[C@@]5(C)C(=O)[C@]4(CC[C@@H]3C2)CC[C@@H]5C2=CC(=O)OC2)OC(C)C1OC1OC(COC2OC(CO)C(O)C(O)C2O)C(O)C(O)C1O` (stereo not given in full), the outcome was “inactive [at 9.27 µM]”.

Regarding `CC(C)c1cc(-c2ccc(F)c3ccccc23)nc(N)n1`, the Potency entry is “inactive”.

For the compound `CC(=O)NC[C@H]1CN(c2ccc(N3CCSCC3)c(F)c2)C(=O)O1`, the Potency entry is “inactive”.

With `CC(C)(O)c1ccc2c(c1)ncn2-c1cccc(-c2ccccc2C#N)c1`, the Potency entry is “inactive”.

Take `CC(=O)OC(C)(C)/C=C/C(=O)C(C)(O)C1C(O)CC2(C)C3CC=C(C(C)(C)C(=O)O)C(CC(=O)O)C3(C)C(=O)CC12C` (stereo not given): the Potency result is “inactive”.

Consider `CC(=O)O[C@H]1CC2C(COC(=O)CC(C)C)=CO[C@@H](OC(=O)CC(C)C)C2[C@]12CO2` (stereo not given in full), for which the Potency entry is “inactive”.

For the compound `CCC(CC)C(=O)OC12C(OC(=O)C(C)C)C(C)C3(O)C(C=C(CO)CC4(O)C(=O)C(C)=CC43)C1C2(C)C` (stereo not given), the Potency result was “inactive”.

For `CC1OC(=O)C[C@@H]2C(C(=O)O)=CO[C@@H](O[C@H]3O[C@H](CO)[C@@H](O)[C@H](O)[C@H]3O)[C@H]12` (stereo not given in full), the Potency entry was “inactive”.

Regarding `O=C(NCC1(N2CCN(c3ccccc3)CC2)CCOCC1)c1cccnc1Sc1ccccc1`, the Potency entry is “inactive”.

Regarding `Cc1cc(OCCCS(C)(=O)=O)cc(C)c1-c1cccc(COc2ccc3c(c2)OCC3CC(=O)O)c1` (stereo not given), the Potency entry was “inactive”.

As for `CC[C@H](C)/C=C(C)/C=C/C1=CC2=C(Cl)C(=O)[C@](C)(O)[C@H](OC(C)=O)[C@H]2CO1`, the Potency result was “inactive”.

With `CN(C)S(=O)(=O)c1ccc(NC(=S)N2CCC(C(O)(c3ccccc3)c3ccccc3)CC2)cc1`, the Potency entry was “inactive”.

As for `C[C@H]1CC[C@@]2(OC1)O[C@H]1CC3C4CC[C@H]5C[C@@H](O)CC[C@]5(C)C4=CC(=O)[C@]3(C)[C@H]1[C@@H]2C` (stereo not given in full), the Potency result is “inactive”.

For `CCC(C)C1NC(=O)C(Cc2ccccc2)NC(=O)C(CCCCCC(=O)C(O)CO)NC(=O)C2CCCCN2C1=O` (stereo not given), the Potency entry is “inactive”.

With `N#Cc1cc(C2=Nc3ccc(Br)cc3NC(=O)C2)ccn1`, the Potency result is “inactive”.

Turning to `CC[N+]1(C/C2=C/CCCCCC2)CCC(NC(=O)C2c3cc(Cl)ccc3Oc3ccc(Cl)cc32)CC1` (stereo not given), the Potency result was “inactive”.

Regarding `CC#C[C@@H](CC(=O)O)c1ccc(OCc2ccc(CN3CCC4(C=Cc5ccccc54)CC3)s2)cc1`, the Potency result is “inactive”.

For the compound `CCC(C)C(=O)O[C@H]1[C@@H](OC(=O)c2ccoc2)C[C@](C)(O)[C@]23OC(C)(C)[C@H](C[C@H](OC(=O)c4ccoc4)[C@]12COC(C)=O)[C@H]3OC(C)=O` (stereo not given in full), the Potency result is “inactive”.

With `CC(=O)C1=CCC2C3CC=C4CC(O)CC(O)C4(C)C3C(O)CC12C` (stereo not given), the Potency result is “inactive”.

Regarding `CCn1c(-c2nonc2N)nc2c(C#CC(C)(C)O)ncc(OCC3CCCNC3)c21` (stereo not given), the Potency entry was “inactive”.

Take `C[C@@]12C(=O)N(c3ccc(C(=O)Nc4cccc5cccnc45)cc3)C(=O)[C@@H]1[C@@H]1C=C[C@H]2C1`: the Potency entry is “inactive”.

Turning to `COc1ccc2c(c1O[C@H]1CCNC1)CCC2`, the Potency result was “inactive”.

As for `Cn1nc(C(C)(C)C)cc1C(=O)N[C@@H](Cc1cccc(Cl)c1)C(=O)NCC#N`, the Potency entry was “inactive”.

`CCN(CC)C(=O)C(c1ccccc1)N1CCN(c2ccc(NC(=O)c3ccccc3-c3cccnc3)cc2F)CC1` (stereo not given): the Potency entry was “inactive”.

`CC[C@@H](C)Nc1cc(C(=O)NC2CC3CC[C@@H](C2)N3c2ccc(C(=O)C3CC3)cn2)c(C)cc1C(N)=O` (stereo not given in full): the Potency is 184 nM (active).

With `O=C1Cc2c([nH]c3ccc(Br)cc23)-c2ncccc2N1`, the Potency entry was “inactive”.

In the case of `CC(=O)c1ccc2c(c1)[C@H](NC(=O)c1ccc(F)c(Cl)c1)[C@H](O)C(C)(C)O2`, the Potency result is “inactive”.

For `COc1ccccc1N1CCN(CC(C(=O)NC(C)(C)C)c2ccccc2)CC1` (stereo not given), the Potency entry was “inactive”.

As to `CC(C)c1c(O)ccc2c1CC[C@H]1C(C)(C)CCC[C@]21C`, the Potency result is “inactive”.

Turning to `CCOC(=O)CCNc1cc(N2CCc3ccccc3CC2)nc(-c2cccnc2)n1`, the Potency result was “inactive”.

Take `COc1ccc2cc(-c3cc(-c4cc(Cl)cc(Cl)c4)nn3C(C)c3ccc(C(=O)NCCC(=O)O)cc3)ccc2c1` (stereo not given): the Potency entry is “inactive”.

Regarding `Cc1cc(C)c(S(=O)(=O)n2cc(C)cc2C)c(C)c1`, the Potency entry was “inactive”.

Take `CC(=O)NCc1cccc(OC[C@@H](O)CNCCc2ccc(NS(=O)(=O)c3ccccc3)cc2)c1`: the Potency result is “inactive”.

(Values after PubChem BioAssay (NCATS).)
